Results taken from PubChem BioAssay AID588358 (NMMLSC, 2011).
The whole screen tested about 310,000 compounds, of which about 1,500 (0.48%) were called active.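 How the source made its calls: active means binding more than 3 SD below its plate's average and above zero; inconclusive means below that plate limit but binding exactly zero; inactive means the rest.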 For the sample, actives were picked, then their nearest neighbours and some compounds at random.

molecular target: Desmoglein-3 (Homo sapiens) (UniProt P32926); test: blockers of anti-DSG3 scFv binding – biochemical, bead-based, flow cytometry, scFv-GFP, primary screen (AID 588358); details: DSG3-coupled beads, at 10 µM, hits give low values;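 further: hits lower antibody fragment binding to DSG3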
Sequence (P32926 whole entry, looked up, the tested form may be a part): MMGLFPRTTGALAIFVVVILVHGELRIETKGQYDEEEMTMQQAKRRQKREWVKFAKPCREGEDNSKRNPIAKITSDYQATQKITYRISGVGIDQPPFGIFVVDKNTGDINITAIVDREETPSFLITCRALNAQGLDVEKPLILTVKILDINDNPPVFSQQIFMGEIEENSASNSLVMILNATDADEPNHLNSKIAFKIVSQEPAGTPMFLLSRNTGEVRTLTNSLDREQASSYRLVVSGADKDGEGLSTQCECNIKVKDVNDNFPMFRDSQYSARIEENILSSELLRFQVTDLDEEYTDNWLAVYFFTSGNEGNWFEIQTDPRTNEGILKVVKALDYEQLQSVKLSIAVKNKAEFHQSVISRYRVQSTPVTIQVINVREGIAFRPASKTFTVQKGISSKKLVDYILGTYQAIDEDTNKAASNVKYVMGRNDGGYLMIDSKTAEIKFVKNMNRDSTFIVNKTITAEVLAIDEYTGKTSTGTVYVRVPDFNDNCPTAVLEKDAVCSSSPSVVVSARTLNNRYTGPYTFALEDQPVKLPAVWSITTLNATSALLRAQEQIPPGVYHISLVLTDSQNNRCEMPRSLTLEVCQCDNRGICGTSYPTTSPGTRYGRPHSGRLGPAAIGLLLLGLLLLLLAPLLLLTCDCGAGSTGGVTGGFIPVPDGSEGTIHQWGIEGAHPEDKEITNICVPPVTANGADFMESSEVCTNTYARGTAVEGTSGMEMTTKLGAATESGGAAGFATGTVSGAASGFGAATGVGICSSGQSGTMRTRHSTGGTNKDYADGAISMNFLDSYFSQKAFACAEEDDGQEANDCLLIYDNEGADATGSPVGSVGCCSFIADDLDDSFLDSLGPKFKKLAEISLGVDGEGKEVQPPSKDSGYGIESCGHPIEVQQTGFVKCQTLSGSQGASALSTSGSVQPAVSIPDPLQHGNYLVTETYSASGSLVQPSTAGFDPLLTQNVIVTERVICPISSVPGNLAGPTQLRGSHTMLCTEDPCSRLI

Binding (percent of control), active:
CN(C(=O)COC(=O)c1cc(-c2ccco2)nc2ccccc12)C1CCS(=O)(=O)C1 (stereo not drawn) 59.4%
COC(=O)Cn1c(=NC(=O)c2cc(OC)c(OC)c(OC)c2)sc2cc(OC)ccc21 88.6%
CNS(=O)(=O)c1ccc(NC(=O)Nc2ccc3c(c2)OCO3)cc1 66.6%
Cc1ccc(-n2nc3cc(C)c(NC(=O)c4cccnc4)cc3n2)cc1 78.3%
CCOC(=O)c1sc(NC(=O)C(CC)Sc2nccn2C)nc1C (stereo not drawn) 83.3%
COc1ccc(-c2noc(COc3ccc(Cl)c(C)c3)n2)cc1 66.6%
O=[N+]([O-])c1c(NCCO)cc(Sc2nc3ccccc3s2)c2nonc12 83.3%
COc1cccc(NC(=O)[C@H](Cc2c[nH]c3ccccc23)NC(=O)[C@@H]2Cc3ccccc3CN2)c1 63.9%
O=C(CN1C(=O)c2ccc([N+](=O)[O-])cc2C1=O)Nc1nnc(C2CC2)s1 66.2%
C#CCOc1ccc(/C=C2/C(=O)NN(c3ccccc3)C2=O)cc1OC 81.6%
Cc1nc(-c2ccc(Cl)cc2)sc1C(=O)CBr 63.4%
COCCn1c(C)cc(C2=NNC(=Nc3ccc(F)cc3)SC2)c1C 76.6%
CCOc1ccc(Cn2nnc(C(=O)Nc3ccc(OC)cc3OC)c2N)cc1 81.7%

Binding (percent of control), inactive:
CSc1ncccc1C(=O)N1CCCC(Nc2ccc(F)c(F)c2)C1 (stereo not drawn) 104%
Cc1cc(C)cc(NC(=O)COc2coc(CN3CCN(c4ccccc4)CC3)cc2=O)c1 104%
O=C(Nc1ccc(F)c(Cl)c1)C1CCN(S(=O)(=O)c2cccnc2)CC1 109%
Cc1nc(-c2ccccc2)sc1C(=O)/C=C/N(C)C 97.8%
Cc1onc(-c2ccccc2)c1-c1nnc(COC(=O)c2ccc(N(C)C)cc2)o1 109%
CC1(C)OC(=O)C2=C(CC(c3ccccc3)OC2CCc2ccccc2)O1 (stereo not drawn) 109%
Cc1ccccc1OS(=O)(=O)c1cccc([N+](=O)[O-])c1 100%
O=S1(=O)CCN(Cc2ccccc2)CC1 96.1%
O=[N+]([O-])c1ccc(N/N=C/c2ccccc2)cc1 102%
O=C(Nc1cc(F)ccc1F)c1ccc2c(=O)n3c(nc2c1)CCC3 98.5%
COc1cccc(/C=C2\SC(=S)N(CCCC(=O)N3CCOCC3)C2=O)c1 99.8%
O=C(Nc1nnc(S(=O)(=O)N2CCCCCC2)s1)c1cccc(Br)c1 102%
C[C@@H]1CN([C@H](C)CO)S(=O)(=O)c2ccc(C#CC3CCCCC3)cc2O[C@H]1CN(C)C(=O)Cc1ccncc1 123%
CC(=O)Nc1c(-c2ccc(C)cc2)nc2ccc(Cl)cn12 98.5%
CN(Cc1ccccc1)C(=O)CCC1CCN(C(=O)c2ccco2)CC1 91.8%
Cc1ccc2[nH]c3c(=O)n(Cc4ccccn4)cnc3c2c1 108%
Cc1cccc(C(=O)OCC(=O)Nc2sccc2C(N)=O)c1C 104%
Cc1ccc2nc(SCC(=O)NC3CCCC3)[nH]c2c1 81.4%
Cc1ccc(NS(=O)(=O)c2ccc(-c3ccc(=O)[nH]n3)o2)c(C)c1 102%
CCOc1cc(N2CCOCC2)c(OCC)cc1NC(=O)COc1cccc(Cl)c1 96.8%
c1ccc(Cn2nnc3c(NCC4CC4)ncnc32)cc1 101%
CC1C(=O)N(Cc2cn(CC3CCCCC3)nn2)CCS(=O)(=O)N1Cc1ccc(-c2cccc(N(C)C)c2)cc1 (stereo not drawn) 101%
CN(CC(=O)Nc1ccc(N2CCOCC2)cc1)CC(=O)Nc1ccccc1[N+](=O)[O-] 116%
O=C(Cn1nnc(-c2ccccc2)n1)NC(=O)NC1CCCC1 102%
COc1ccc([C@H]2N[C@]3(CCCN(CC4CCCCC4)C3=O)[C@H]3C(=O)N(C)C(=O)[C@@H]23)cc1 106%
C=CCn1c(C)cc(C2=NNC(=NCC)SC2)c1C 80.2%
CCOc1ccc(CNC(=O)CCC(=O)N2CCSc3ccccc32)cc1 102%
Cc1cccc(-c2nc(Nc3ccc(O)cc3)c3ccccc3n2)c1 324%
CCN(CC)C(=O)C1=C(C)N(Cc2ccc(F)cc2)C(=O)C(CC(=O)NC2CCCC2)C1 (stereo not drawn) 109%
O=C(N/N=C\c1cccnc1)c1cc(-c2ccccc2)nc2c(Cl)cccc12 111%
COc1ccc(/C=C/C(=O)N2CCCC2)cc1OC 105%
CCN(CC)C(=O)C(C)N1c2cccc3cccc(c23)S1(=O)=O (stereo not drawn) 98.7%
Cc1cccc(NC(=O)c2sc3nc(N4CCOCC4)c4c(c3c2N)CCCC4)c1 94.3%
Cc1ccc(Cc2c(-c3ccccc3)nc3ccc(Cl)cn23)cc1 105%
O=C(NCCOc1ccccc1)N1[C@H]2CC[C@@H]1C=C(c1ccc(F)cc1OCc1ccccc1)C2 107%
C[C@H](O)[C@@H]1C(=O)N2CCc3c([nH]c4ccccc34)[C@@H]2C[C@@H]1N(C)C(=O)Nc1ccc(F)cc1 109%
Cc1cnc(C(=O)OCC(=O)Nc2ccc(Cl)cc2Cl)cn1 113%
COc1ccc(-c2cn3ccsc3n2)cc1 107%
Cc1nc(-c2ccc(Cl)cc2)sc1C(=O)NN 110%
CC(C)(C)C(=O)OCc1nc(-c2ccc(O)c(O)c2)cs1 103%
O=C(O)C(=Cc1ccc([N+](=O)[O-])cc1)CCc1ccccc1 103%
O=C(OCc1cn([C@H]2C[C@H](c3ccccc3)N(C(=O)c3cccs3)C[C@@H]2O)nn1)c1ccccc1 106%
O=C(c1cc(-c2ccc(O)cc2)on1)N1CCOCC1 104%
O=C(O)c1ccc(S(=O)(=O)c2ccccc2)s1 123%
CCCCN(C(C)=O)c1ccc2c(c1)C1CC2CCN1Cc1ccccc1 (stereo not drawn) 101%
COc1cc(NC(=O)C2=C(C)OCCS2)c(Cl)cc1C(=O)NCCCN1CCCC(C)C1 (stereo not drawn) 105%
C=CC1=C(C(=O)O)N2C(=O)[C@@H](NC(=O)/C(=N/OCC(=O)O)c3csc(N)n3)[C@H]2SC1 68.8%
Cc1ccc(S(=O)(=O)N2C[C@@H](C)[C@]3(C2)[C@H](O)[C@H](OC(=O)NCc2ccccc2)C[C@H]2C(=O)N(c4ccccc4)C(=O)[C@H]23)cc1 111%
O=C(COC(=O)c1ccc(S(=O)(=O)N2CCCCCC2)cc1)Nc1ccccc1C(F)(F)F 109%
COC(=O)Cn1c(=NC(=O)CSCC(=O)Nc2cc(C)on2)sc2ccccc21 82.3%
